We go through twelve compounds from PubChem BioAssay (NCI).

Test systems include NCI-H23 lung; NCI-H226 lung; NCI-H322M lung; HOP-62 NSCLC; NCI-H460 lung; HOP-92 NSCLC; NCI-H522 lung; A549/ATCC NSCLC; 786-0 renal; COLO 205 colon.
Common to all, as to test: NCI-60 one-dose screen, 48 h (100 = growth as untreated, 0 = no growth, -100 = all killed)
What all share (settings): 10 µM unless noted

Structures are written as SMILES. The panel holds about 83,000 compounds, 20% with a hit somewhere; the sample as a whole holds those more often.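 Cells were grown in 96-well plates and exposed to the test compound at a single concentration for 48 hours; results are reported as percent growth, with values below 10 considered active.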 Unmarked numbers belong to inactive results. The source made the active and inactive calls.

For `CC(=O)c1cc(O)c2ccccc2c1O`, the growth was 85.9% in the test on NCI-H23 lung; 92.9% in the test on NCI-H226 lung; 105% with NCI-H322M lung; 87.4% in the test with HOP-62 NSCLC; 103% in the test with NCI-H460 lung; 92.6% with HOP-92 NSCLC. For the same compound, the growth was 78.7% in the test with NCI-H522 lung, 99.7% with A549/ATCC NSCLC, 97.8% in the test with 786-0 renal and 116% in the test on COLO 205 colon.
With `CNc1nc(S(=O)c2ccc(C#N)cc2)nc2ccccc12` (stereo not given), the growth was 78.4% in the test on NCI-H23 lung; 81.1% in the test with NCI-H226 lung; 99.6% with NCI-H322M lung; 98.5% with HOP-62 NSCLC; 85.2% with NCI-H460 lung; 75% with HOP-92 NSCLC. Further, the growth in the test on NCI-H522 lung is 50.3%; in the test on A549/ATCC NSCLC, 90.1%; in the test on 786-0 renal, 97.5%; with COLO 205 colon, 91.6%.
`COc1ccc(/C=C2\COc3ccc(O)cc3C2=O)c(OC)c1OC`: the growth in the test on NCI-H23 lung was 89.5%; in the test on NCI-H226 lung it was 99%; in the test on NCI-H322M lung, 95.8%; in the test on HOP-62 NSCLC, 80.9%; in the test on NCI-H460 lung it was 84.8%; with HOP-92 NSCLC it was 102%. Also, the growth with NCI-H522 lung was 55.6%; with A549/ATCC NSCLC it was 92.4%; in the test on 786-0 renal, 87.7%; with COLO 205 colon, 102%.
`OCCNCCCOc1ccc2ncnc(Nc3ccc(Oc4cccc(C(F)(F)F)c4)c(Cl)c3)c2c1`: the growth in the test on NCI-H23 lung is 63.8%; in the test with NCI-H226 lung it was 85.2%; in the test with NCI-H322M lung, 21.5%; in the test with HOP-62 NSCLC, 66.5%; with NCI-H460 lung, -82.5% (active); in the test on HOP-92 NSCLC it was 40.5%. Besides, the growth in the test on NCI-H522 lung was 30.8%; in the test with A549/ATCC NSCLC, 23.8%; in the test with 786-0 renal, -4.05% (active); in the test on COLO 205 colon, -27.7% (active).
With `CNC(=O)c1c(NC(=O)c2ccc(C(F)(F)F)cc2)sc2c1CCC(=O)C2`, the growth in the test with NCI-H23 lung is -5.25% (active); with NCI-H226 lung, 9.17% (active); in the test with NCI-H322M lung, 29.5%; in the test on HOP-62 NSCLC, 14.5%; with NCI-H460 lung, 4.57% (active); in the test on HOP-92 NSCLC, -35.8% (active). The growth with NCI-H522 lung was -26.1% (active); in the test on A549/ATCC NSCLC, 13.7%; in the test on 786-0 renal, 10.3%; in the test on COLO 205 colon it was -36.1% (active).
Turning to `O=C1Nc2ccc(Br)cc2/C1=N/c1n[nH]c(=S)s1`, the growth with NCI-H23 lung was 93.3%; with NCI-H226 lung, 99.4%; in the test on NCI-H322M lung, 107%; in the test on HOP-62 NSCLC it was 89%; in the test with NCI-H460 lung, 106%; with HOP-92 NSCLC it was 94.8%. The growth with NCI-H522 lung is 93.4%; with A549/ATCC NSCLC, 98%; in the test with 786-0 renal it was 97.8%; with COLO 205 colon, 114%.
Turning to `CN1CCN(Cc2ccc(NC(=O)c3cncc(C#Cc4cnc(N)c5ccccc45)c3)cc2C(F)(F)F)CC1`, the growth is -74.1% (active) in the test on NCI-H23 lung; -91% (active) in the test with NCI-H226 lung; -87.1% (active) in the test with NCI-H322M lung; -74.7% (active) in the test with HOP-62 NSCLC; -77.3% (active) in the test on NCI-H460 lung; -74.4% (active) in the test on HOP-92 NSCLC. For the same compound, the growth in the test on NCI-H522 lung is -73.2% (active); with A549/ATCC NSCLC it was -89.1% (active); in the test with 786-0 renal it was -79.6% (active); with COLO 205 colon, -78.1% (active).
Turning to `C#CCOc1ccc2ncnc(Nc3cccc(NC(=O)C=C)c3)c2c1`, the growth in the test on NCI-H23 lung was 80.7%; in the test with NCI-H226 lung it was 76.2%; in the test with NCI-H322M lung it was 61.1%; in the test with HOP-62 NSCLC it was 63.6%; in the test with NCI-H460 lung, 65.1%; in the test with HOP-92 NSCLC, 66.1%. Moreover, the growth is 50.3% in the test with NCI-H522 lung, 56.4% in the test on A549/ATCC NSCLC, 56.4% in the test with 786-0 renal and 87.5% with COLO 205 colon.
In the case of `COc1ccc2[nH]cc(-c3nc(-c4c[nH]c5ccncc45)cs3)c2c1`, the growth was 76.6% in the test with NCI-H23 lung; 93.3% in the test with NCI-H226 lung; 67.6% in the test with NCI-H322M lung; 27.6% with HOP-62 NSCLC; -20.7% (active) with NCI-H460 lung; 62.5% in the test with HOP-92 NSCLC. Besides, the growth was -18.8% (active) in the test with NCI-H522 lung, 24% in the test with A549/ATCC NSCLC, -86% (active) with 786-0 renal and -62.8% (active) with COLO 205 colon.
In the case of `CC(=O)Nc1nc2ccc(NS(=O)(=O)c3cccc4c(N(C)C)cccc34)cc2[nH]1`, the growth with NCI-H23 lung was 70.5%; in the test with NCI-H226 lung, 68.7%; in the test with NCI-H322M lung, 82.2%; in the test on HOP-62 NSCLC, 69.3%; in the test on NCI-H460 lung, 68%; in the test with HOP-92 NSCLC, 72.2%. For the same compound, the growth is 43.3% in the test with NCI-H522 lung, 68% with A549/ATCC NSCLC, 79.7% in the test on 786-0 renal and 65.9% in the test on COLO 205 colon.
Take `O=C(OCc1ccc2cccc(O)c2n1)N1CCN(C(=O)c2cc3cc(F)ccc3[nH]2)CC1`: the growth with NCI-H23 lung was -22.8% (active); in the test on NCI-H226 lung, 56.9%; in the test with NCI-H322M lung, 60%; with HOP-62 NSCLC, -29.7% (active); with NCI-H460 lung it was -47.6% (active); with HOP-92 NSCLC, -75.9% (active). Also, the growth with NCI-H522 lung is -63.2% (active); with A549/ATCC NSCLC, -56.2% (active); in the test with 786-0 renal, -87.1% (active); in the test on COLO 205 colon it was -77.4% (active).
For the compound `C[C@]12C=CC(=O)C=C1CCC1C2[C@@H](O)C[C@@]2(C)C1CC[C@]2(O)C(=O)COC(=O)CCC(=O)O` (stereo not given in full), the growth in the test on NCI-H23 lung was 106%; in the test on NCI-H226 lung, 84.6%; in the test with NCI-H322M lung, 106%; in the test with HOP-62 NSCLC it was 121%; in the test on NCI-H460 lung, 103%; with HOP-92 NSCLC, 87.1%. Besides, the growth in the test on NCI-H522 lung is 103%; in the test with A549/ATCC NSCLC, 71.3%; in the test with 786-0 renal, 102%; with COLO 205 colon, 124%.
